# Results reported in paper PMC7819943, “Rice protein-binding microarrays: a tool to detect cis-acting elements near promoter regions in rice”.
# In all, about 35,000 sequences were measured (“fluorescence intensity (a.u.)”: median about 10,000, highest 2% from about 52,000 on). The full list was thinned out, with the highest values kept by preference.
# Target: T1, OsWOX13 (Oryza sativa, UniProt Q5QMM3 1-267)
# T1 sequence: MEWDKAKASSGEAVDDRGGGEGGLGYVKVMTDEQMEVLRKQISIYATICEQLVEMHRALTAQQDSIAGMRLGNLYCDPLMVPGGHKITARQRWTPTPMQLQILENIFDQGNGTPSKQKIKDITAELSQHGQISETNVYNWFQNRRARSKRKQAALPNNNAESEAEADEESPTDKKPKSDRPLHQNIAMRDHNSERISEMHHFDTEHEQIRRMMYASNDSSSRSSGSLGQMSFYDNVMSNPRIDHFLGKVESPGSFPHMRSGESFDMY
# Experiment: protein-binding microarray (RPBM); PBS, 2% BSA, 51.3 ng/ul salmon testes DNA, 50 uM zinc acetate, 200 nM TF, 25 C, 1 h; high values mean tight binding
# Details: protein: recombinant; tags: N-terminal polyhistidine and DsRed monomer fusion (pET32a); label: CyDye5-dUTP incorporated in the synthesized complementary strand; 3' TTTTT single-stranded linker to array surface; dsDNA, one strand shown
# In short: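 For the binding signal, per-feature fluorescence intensity was read in arbitrary units on an Axon 4000B scanner. Before scanning, a 2% BSA-blocked custom Agilent array made double-stranded with Cy5-dUTP was washed after 1 h at 25 °C with 200 nM protein and 50 µM zinc acetate. The proteins were Ni–NTA-purified transcription factors with N-terminal polyhistidine and DsRed fusions, expressed in E. coli BL21-CodonPlus.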
row,Sequence,binding signal
1,AGCTGCATATATTGATTGACAGGTGTACCGATTCCTTATGCGGAGTCACCTAGTGCAG,54400 fluorescence intensity (a.u.)
2,ATTTTGAAGTTCCTGTAAGTTGGACATATCTACTGGTTCCCGGAGTCACCTAGTGCAG,65500 fluorescence intensity (a.u.)
3,TGGCCAAATTCTGTCAATTGCATTTGATGGAGCTGGGCTTCGGAGTCACCTAGTGCAG,11200 fluorescence intensity (a.u.)
4,ATCACCGACTAATTAATTAATTAATTAATCATCCTTGATTCGGAGTCACCTAGTGCAG,38800 fluorescence intensity (a.u.)
5,TTAATTGATTGAATCACATCCTTCCGGATTGTTTTGATCCCGGAGTCACCTAGTGCAG,40800 fluorescence intensity (a.u.)
6,AGCTAGCTTTGACTAATCAATCAGCAGCTAATTTCAGTCTCGGAGTCACCTAGTGCAG,13700 fluorescence intensity (a.u.)
7,TTGGTGTAATTGACATGCGGGCCCACAATTTTATTATTTTCGGAGTCACCTAGTGCAG,23800 fluorescence intensity (a.u.)
8,TGATGGATTAATATATGATTAATTAAGTATTAGCTTAAACCGGAGTCACCTAGTGCAG,13200 fluorescence intensity (a.u.)
9,TTGGAGATGATTGATTGGAAATCTTCTTCCAGTCTCCTCTCGGAGTCACCTAGTGCAG,61700 fluorescence intensity (a.u.)
10,GTGCTTTAATCAGTAATTTTGCAATTGCTTTTGAATTTCACGGAGTCACCTAGTGCAG,5640 fluorescence intensity (a.u.)
11,GGGGATGGAAGGGTGATTGAGAGTAAGAATTGGAGGTGATCGGAGTCACCTAGTGCAG,30000 fluorescence intensity (a.u.)
12,AAATTTATAATTTTACAATAAATTTGATATTAAATTTGTACGGAGTCACCTAGTGCAG,12300 fluorescence intensity (a.u.)
13,TTATAATTACTACATTATAATAAAAGTAAAATTGTATTTACGGAGTCACCTAGTGCAG,12100 fluorescence intensity (a.u.)
14,TGATGAGATTGATCCGATGATCTCCTCTTTAAATTTCTCGCGGAGTCACCTAGTGCAG,19100 fluorescence intensity (a.u.)
15,TTTGATTTAATTTGTTCTGCAAACAGTCCGGAAAATGCCTCGGAGTCACCTAGTGCAG,53500 fluorescence intensity (a.u.)
16,GAAGTTGATTATGAGCTCTTGGATCTTTTGGCAGGTGCAACGGAGTCACCTAGTGCAG,19400 fluorescence intensity (a.u.)
17,TTAGATAGATTAATATGTGATAGATCTTCACAAACAGACACGGAGTCACCTAGTGCAG,54900 fluorescence intensity (a.u.)
18,AAGTTTGATTAAAATTGGAACGATGTGATGGAAAAGTTAGCGGAGTCACCTAGTGCAG,17300 fluorescence intensity (a.u.)
19,AGATTACATGATTGGAAATCTTTCACATATTTGTTTCAGGCGGAGTCACCTAGTGCAG,51800 fluorescence intensity (a.u.)
20,TTGCTAATGACGGATTAATTATGCTTAATAAATTCATCTCCGGAGTCACCTAGTGCAG,20600 fluorescence intensity (a.u.)
21,AAGCCAATTAAACAACCAGATACTCAAGTTATAACATAATCGGAGTCACCTAGTGCAG,3700 fluorescence intensity (a.u.)
22,TTGTGATTTGTTAGAATTGTATTTTACAATGTGTAGTATGCGGAGTCACCTAGTGCAG,39800 fluorescence intensity (a.u.)

row,Sequence,binding signal
1,AAATTGTATTCCTAATTGGACTCTCTTTTCCTTTTCTAATCGGAGTCACCTAGTGCAG,3430 fluorescence intensity (a.u.)
2,TCTGATGAACACATTGAGAAAGCAGATGAAGTTGCAGTGTCGGAGTCACCTAGTGCAG,5120 fluorescence intensity (a.u.)
3,CAAGATTTTAATAAATGCATAATTTTATGAATCGCATAGACGGAGTCACCTAGTGCAG,7290 fluorescence intensity (a.u.)
4,TCGATCACAAATTAATATTGTTTGCATACATACTCATATGCGGAGTCACCTAGTGCAG,6200 fluorescence intensity (a.u.)
5,ATTGATTTACGGGATTGAAGTTAGTATAATTACATGTAAGCGGAGTCACCTAGTGCAG,53600 fluorescence intensity (a.u.)
6,GTCCAGGCTTAATTCAATCATTATATGTACATATCTTTGTCGGAGTCACCTAGTGCAG,6860 fluorescence intensity (a.u.)
7,TAAACTGATATAAGTGCCTAAATTTGGATTGAGGGTGGTGCGGAGTCACCTAGTGCAG,8300 fluorescence intensity (a.u.)
8,TATAAATAACTTTGAAGATTGAATCGACATATCATACGATCGGAGTCACCTAGTGCAG,21200 fluorescence intensity (a.u.)
9,AGTAGTTAATTGGATTGGGCCGGGCCCACCGGCCCACGGCCGGAGTCACCTAGTGCAG,30300 fluorescence intensity (a.u.)
10,GTGCTCTAATTATTTGTATCTTACAGATAGATGACAGAGCCGGAGTCACCTAGTGCAG,19100 fluorescence intensity (a.u.)
11,ACGTAATTATAGCTTATTTTGTTATGAGTTATTTTATCACCGGAGTCACCTAGTGCAG,24500 fluorescence intensity (a.u.)
12,CTCTGATAGATTGCGACCTTCTTGTTGTTTAACAACGTTACGGAGTCACCTAGTGCAG,54000 fluorescence intensity (a.u.)
13,AAATGATTTGATCTAAATTGATAAGTTACTGAGGAGTGCGCGGAGTCACCTAGTGCAG,64800 fluorescence intensity (a.u.)
14,CTAATTAGTTTTGGTTAGTACTTATAATTTTGTCCTAATGCGGAGTCACCTAGTGCAG,15700 fluorescence intensity (a.u.)
15,TACAACAAATCAATAATACTCAATTTCCATGTAGTTTGATCGGAGTCACCTAGTGCAG,7890 fluorescence intensity (a.u.)
16,ATGGAATCAGTAATTAACTAGAAATAAATTAATACTCCTACGGAGTCACCTAGTGCAG,9880 fluorescence intensity (a.u.)
17,TCGTCAGGTTAATCAAGGGAGGATTGAACGAGATTTCGTGCGGAGTCACCTAGTGCAG,5920 fluorescence intensity (a.u.)
18,TAATAATTTATTATGTGTATGTGTATGGCTAGGATACAGCCGGAGTCACCTAGTGCAG,16500 fluorescence intensity (a.u.)
19,TTATTAATTTGTAATAGGTGTATTTCGGTCTTATTAAACTCGGAGTCACCTAGTGCAG,19600 fluorescence intensity (a.u.)
20,GTGATTAATTAATTATTAATTAATCGCTAATCAGGATAATCGGAGTCACCTAGTGCAG,65500 fluorescence intensity (a.u.)
21,TGTTGATTTGCTACCCTTCCTTCCGTCCTCAACATTATCACGGAGTCACCTAGTGCAG,31600 fluorescence intensity (a.u.)
22,ATAATGGGAAATGGAGGGTGGGATTGGGATTAGAAAATGACGGAGTCACCTAGTGCAG,3290 fluorescence intensity (a.u.)
